# Test results: PubChem BioAssay AID1159580 (chemical genetic matrix, 2015)
# Values joined by “and” are separate entries in the source; they are usually repeats but may differ in a detail not shown here. Equal entries are not always repeated. In all, about 5,500 compounds went through this assay and about 2,000 (36%) were called active. Another 18% or so got no clear call; they are omitted. This is one part of the list. Unmarked numbers belong to inactive results. Cut-off read from the data, not from the text of the source: active = normalized growth mostly below about 0.91 (no sharp cut-off); inconclusive = no clear call, values can overlap the other calls; inactive = mostly above about 0.92.
# Assay: chemical genetic growth profiling, strain panel (AID 1159580);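 note: tested at 20 µM; growth read once vehicle control cultures reached saturation at 30 °C; 1 = growth at the plate median or of vehicle wells; lower values mean less growth of the strain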
# Details: growth OD
compound,measurement,setting,value
O=C(/C=C/c1ccc(O)cc1)c1ccc(O)cc1O,normalized growth,"S. cerevisiae deletion strains, locus YJR075W, strain HOC1, stronger effect = lower value",0.985 and 0.976
same,normalized growth,"S. cerevisiae deletion strains, locus YKL009W, strain mrt4, stronger effect = lower value",0.947
same,normalized growth,"S. cerevisiae deletion strains, locus YKL068W, stronger effect = lower value",0.95
same,normalized growth,"S. cerevisiae deletion strains, locus YKL085W, strain MDH1 (second series), stronger effect = lower value",0.965
same,normalized growth,"S. cerevisiae deletion strains, locus YKL085W, strain MDH1, stronger effect = lower value",0.965
same,normalized growth,"S. cerevisiae deletion strains, locus YKL160W, strain elf1, stronger effect = lower value",0.988
same,normalized growth,"S. cerevisiae deletion strains, locus YKL190W, strain CNB1, stronger effect = lower value",0.993
same,normalized growth,"S. cerevisiae deletion strains, locus YKR001C, strain vps1, stronger effect = lower value",0.887 (active)
same,normalized growth,"S. cerevisiae deletion strains, locus YKR026C, strain gcn3, stronger effect = lower value",1.01
same,normalized growth,"S. cerevisiae deletion strains, locus YKR091W, strain srl3, stronger effect = lower value",1.01
same,normalized growth,"S. cerevisiae deletion strains, locus YLL001W, strain dnm1, stronger effect = lower value",1.01
same,normalized growth,"S. cerevisiae deletion strains, locus YLL026W, stronger effect = lower value",1
same,normalized growth,"S. cerevisiae deletion strains, locus YLL041C, strain sdh2, stronger effect = lower value",1.01
same,normalized growth,"S. cerevisiae deletion strains, locus YLR027C, strain aat2, stronger effect = lower value",0.978
same,normalized growth,"S. cerevisiae deletion strains, locus YLR039C, strain RIC1, stronger effect = lower value",0.942
same,normalized growth,"S. cerevisiae deletion strains, locus YLR058C, strain SHM2, stronger effect = lower value",1.01
same,normalized growth,"S. cerevisiae deletion strains, locus YLR102C, strain apc9, stronger effect = lower value",0.953
same,normalized growth,"S. cerevisiae deletion strains, locus YLR113W, strain HOG1, stronger effect = lower value",0.927
same,normalized growth,"S. cerevisiae deletion strains, locus YLR221C, strain rsa3, stronger effect = lower value",0.987
same,normalized growth,"S. cerevisiae deletion strains, locus YLR258W, strain gsy2, stronger effect = lower value",1.01
same,normalized growth,"S. cerevisiae deletion strains, locus YLR262C, strain YPT6 (second series), stronger effect = lower value",1.02
same,normalized growth,"S. cerevisiae deletion strains, locus YLR262C, strain YPT6, stronger effect = lower value",1.02
same,normalized growth,"S. cerevisiae deletion strains, locus YLR268W, strain sec22, stronger effect = lower value",0.957
same,normalized growth,"S. cerevisiae deletion strains, locus YLR320W, strain mms22, stronger effect = lower value",1.01
same,normalized growth,"S. cerevisiae deletion strains, locus YLR330W, strain CHS5, stronger effect = lower value",0.985
same,normalized growth,"S. cerevisiae deletion strains, locus YLR342W, strain FKS1 (second series), stronger effect = lower value",0.981
same,normalized growth,"S. cerevisiae deletion strains, locus YLR342W, strain FKS1, stronger effect = lower value",1
same,normalized growth,"S. cerevisiae deletion strains, locus YLR357W, strain rsc2, stronger effect = lower value",0.997
same,normalized growth,"S. cerevisiae deletion strains, locus YLR370C, strain arc18, stronger effect = lower value",1.02
same,normalized growth,"S. cerevisiae deletion strains, locus YLR371W, strain rom2, stronger effect = lower value",0.9 (active)
same,normalized growth,"S. cerevisiae deletion strains, locus YLR384C, strain iki3, stronger effect = lower value",1.01
same,normalized growth,"S. cerevisiae deletion strains, locus YLR418C, strain cdc73, stronger effect = lower value",0.86
same,normalized growth,"S. cerevisiae deletion strains, locus YML016C, strain PPZ1, stronger effect = lower value",0.986
same,normalized growth,"S. cerevisiae deletion strains, locus YML032C, strain rad52, stronger effect = lower value",0.984
same,normalized growth,"S. cerevisiae deletion strains, locus YML120C, strain ndi1, stronger effect = lower value",0.995
same,normalized growth,"S. cerevisiae deletion strains, locus YML124C, strain tub3, stronger effect = lower value",0.964
same,normalized growth,"S. cerevisiae deletion strains, locus YMR058W, strain fet3, stronger effect = lower value",1.02
same,normalized growth,"S. cerevisiae deletion strains, locus YMR078C, strain ctf18, stronger effect = lower value",0.954
same,normalized growth,"S. cerevisiae deletion strains, locus YMR125W, strain sto1, stronger effect = lower value",0.992
same,normalized growth,"S. cerevisiae deletion strains, locus YMR129W, stronger effect = lower value",1.03
same,normalized growth,"S. cerevisiae deletion strains, locus YMR205C, strain PFK2, stronger effect = lower value",0.967
same,normalized growth,"S. cerevisiae deletion strains, locus YMR223W, strain ubp8, stronger effect = lower value",0.967
same,normalized growth,"S. cerevisiae deletion strains, locus YMR231W, strain pep5, stronger effect = lower value",1.01
same,normalized growth,"S. cerevisiae deletion strains, locus YMR263W, strain SAP30, stronger effect = lower value",0.989
same,normalized growth,"S. cerevisiae deletion strains, locus YMR307W, strain GAS1, stronger effect = lower value",1.08
same,normalized growth,"S. cerevisiae deletion strains, locus YNL067W, strain RPL9B, stronger effect = lower value",1.01
same,normalized growth,"S. cerevisiae deletion strains, locus YNL071W, strain lat1, stronger effect = lower value",0.996
same,normalized growth,"S. cerevisiae deletion strains, locus YNL128W, strain TEP1, stronger effect = lower value",0.964
same,normalized growth,"S. cerevisiae deletion strains, locus YNL153C, strain GIM3, stronger effect = lower value",1.03
same,normalized growth,"S. cerevisiae deletion strains, locus YNL175C, strain NOP13, stronger effect = lower value",0.979
same,normalized growth,"S. cerevisiae deletion strains, locus YNL183C, strain NPR1, stronger effect = lower value",0.944
same,normalized growth,"S. cerevisiae deletion strains, locus YNL197C, strain WHI3, stronger effect = lower value",0.992
same,normalized growth,"S. cerevisiae deletion strains, locus YNL209W, strain ssb2, stronger effect = lower value",1
same,normalized growth,"S. cerevisiae deletion strains, locus YNL224C, strain SQS1, stronger effect = lower value",0.976
same,normalized growth,"S. cerevisiae deletion strains, locus YNL233W, strain BNI4, stronger effect = lower value",0.975
same,normalized growth,"S. cerevisiae deletion strains, locus YNL248C, strain rpa49, stronger effect = lower value",1.04
same,normalized growth,"S. cerevisiae deletion strains, locus YNL250W, strain rad50, stronger effect = lower value",0.961
same,normalized growth,"S. cerevisiae deletion strains, locus YNL271C, strain bni1, stronger effect = lower value",0.965
same,normalized growth,"S. cerevisiae deletion strains, locus YNL298W, strain CLA4, stronger effect = lower value",0.99
same,normalized growth,"S. cerevisiae deletion strains, locus YNL307C, strain MCK1, stronger effect = lower value",0.968
same,normalized growth,"S. cerevisiae deletion strains, locus YNL322C, strain KRE1 (second series), stronger effect = lower value",1
same,normalized growth,"S. cerevisiae deletion strains, locus YNR049C, strain mso1, stronger effect = lower value",1.01
same,normalized growth,"S. cerevisiae deletion strains, locus YNR052C, strain pop2, stronger effect = lower value",1.01
same,normalized growth,"S. cerevisiae deletion strains, locus YOL012C, strain htz1",1.77
same,normalized growth,"S. cerevisiae deletion strains, locus YOL147C, strain pex11, stronger effect = lower value",0.969
same,normalized growth,"S. cerevisiae deletion strains, locus YOR001W, strain rrp6, stronger effect = lower value",1.02
same,normalized growth,"S. cerevisiae deletion strains, locus YOR061W, strain CKA2, stronger effect = lower value",0.988
same,normalized growth,"S. cerevisiae deletion strains, locus YOR069W, strain VPS5, stronger effect = lower value",0.976
same,normalized growth,"S. cerevisiae deletion strains, locus YOR070C, strain gyp1, stronger effect = lower value",1
same,normalized growth,"S. cerevisiae deletion strains, locus YOR080W, strain dia2, stronger effect = lower value",1.01
same,normalized growth,"S. cerevisiae deletion strains, locus YOR083W, strain WHI5 (second series), stronger effect = lower value",0.982
same,normalized growth,"S. cerevisiae deletion strains, locus YOR083W, strain WHI5, stronger effect = lower value",0.974
same,normalized growth,"S. cerevisiae deletion strains, locus YOR106W, strain vam3, stronger effect = lower value",0.988
same,normalized growth,"S. cerevisiae deletion strains, locus YOR136W, strain idh2, stronger effect = lower value",0.974
same,normalized growth,"S. cerevisiae deletion strains, locus YOR144C, strain elg1, stronger effect = lower value",0.99
same,normalized growth,"S. cerevisiae deletion strains, locus YOR184W, strain ser1, stronger effect = lower value",0.93
same,normalized growth,"S. cerevisiae deletion strains, locus YOR231W, strain MKK1, stronger effect = lower value",0.874
same,normalized growth,"S. cerevisiae deletion strains, locus YOR265W, strain rbl2, stronger effect = lower value",1.02
same,normalized growth,"S. cerevisiae deletion strains, locus YOR270C, strain vph1, stronger effect = lower value",1.04
same,normalized growth,"S. cerevisiae deletion strains, locus YOR290C, strain snf2, stronger effect = lower value",0.976
same,normalized growth,"S. cerevisiae deletion strains, locus YOR316C, strain cot1, stronger effect = lower value",0.962
same,normalized growth,"S. cerevisiae deletion strains, locus YPL051W, strain arl3, stronger effect = lower value",0.975
same,normalized growth,"S. cerevisiae deletion strains, locus YPL055C, strain LGE1, stronger effect = lower value",0.977
same,normalized growth,"S. cerevisiae deletion strains, locus YPL078C, strain atp4, stronger effect = lower value",0.99
same,normalized growth,"S. cerevisiae deletion strains, locus YPL106C, strain sse1, stronger effect = lower value",0.982
same,normalized growth,"S. cerevisiae deletion strains, locus YPL240C, strain hsp82, stronger effect = lower value",1.01
same,normalized growth,"S. cerevisiae deletion strains, locus YPL256C, strain CLN2, stronger effect = lower value",0.877
same,normalized growth,"S. cerevisiae deletion strains, locus YPR119W, strain clb2, stronger effect = lower value",0.949
same,normalized growth,"S. cerevisiae deletion strains, locus YPR141C, strain kar3, stronger effect = lower value",0.972
same,normalized growth,"S. cerevisiae deletion strains, locus YPR163C, strain tif3, stronger effect = lower value",0.976
same,normalized growth,"S. cerevisiae deletion strains, locus YPR167C, strain met16, stronger effect = lower value",0.966
same,normalized growth,"S. cerevisiae deletion strains, strain wtn01, stronger effect = lower value",0.94
same,normalized growth,"S. cerevisiae strains, strain wild type, stronger effect = lower value",0.991
